Screens from PubChem BioAssay.
HepG2 viability: counter-screen for TGF-b inhibitors: cytotoxicity in HepG2 cells; AID 588856; Potency, µM (highest dose often 46.1 µM), for inactives: at the highest dose activity change, negative = cytotoxicity, usual class: cytotoxic; 410,000 tested, 0.76% active; HepG2 CAGA-GFP viability, ATP luminescence, 18 h
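HepG2 CAGA-GFP cells (1000/well, DMEM with 1% FBS) received compound, then TGF-beta at 500 pg/mL final, and were incubated 18 hours at 37 degrees C. Viability was read by CellTiter-Glo luminescence. Media-only wells were set as complete cell-killing and DMSO as no toxicity.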
S2 tox: cell viability loss in ATXN counter-screen | Potency, µM (highest dose often 56.7 µM), actives largely listed as cytotoxic | 400,000 tested, 0.49% active | AID 651635 | S2 cells (HEK-293 line with an ATXN2-luciferase reporter) viability, CellTiter-Fluor protease fluorescence, 24 h; also: nearly all actives have a fitted effect of over 40% in size
ATXN2 expr inh: reduces ATXN2 reporter expression in HEK-293 cells; HEK-293 ATXN2-luciferase reporter, luminescence, 24 h; Potency, µM (series often up to 57 µM), inactives show top-dose activity change, negative = inhibition, usual class: inhibitors; 360,000 tested, 0.72% active; also: % is scaled to controls: 0 for no effect and ±100 for the full control effect; nearly all actives have a fitted effect of over 55% in size
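qHTS (up to 57 uM final) was run with 24 h compound exposure of reporter cells at 37 °C. Each well was multiplexed: SteadyGlo luminescence measured ATXN2-luciferase expression after a fluorogenic Gly-Phe-AFC viability readout (25 uM final).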
HT1080 IDH1KD tx: kills HT-1080 cells with IDH1 knockdown. HT-1080 IDH1 knockdown viability, ATP luminescence, 48 h. 360,000 tested, 2% active. AID 686971. Potency, µM (titrated, usually from 46.1 µM), for the others: at the top dose activity, negative = toxicity, usual class: cytotoxic;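 also: 0% = DMSO wells and -100% = cell-free medium wells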
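IDH1KD HT-1080 cells, 750/well, RPMI + 5% FBS; compound pinned after 2 h settling; 48 h, 37 °C; CellTiter-Glo luminescence; % activity normalised to DMSO and no-cell wells; curves fitted, classed by r2 and efficacy.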
HT1080-NT tox: kills 2HG-producing HT-1080-NT fibrosarcoma cells | Potency, µM (titrated, usually from 46.1 µM), for inactives: top-dose activity, negative = less viability, actives largely listed as cytotoxic | 360,000 tested, 1.6% active | HT-1080-NT fibrosarcoma viability, CellTiter-Glo ATP luminescence, 48 h;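 also: NT is the 2HG producing partner of a matched IDH1 knockdown line; 0% = DMSO-treated cells and -100% = media-only wells without cells; nearly all actives have a fitted effect of over 55% in size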
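750 cells/well, RPMI + 5% FBS; 2 h settle, compound pin-transfer, 48 h at 37 degrees C. CellTiter-Glo 10 min RT, luminescence. Normalized to DMSO and media-only wells.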
TGFb SMAD3 inh: TGF-b pathway inhibition; Potency, µM (titrated, usually from 46.1 µM), for inactives: at the highest dose activity, negative = inhibition, actives largely listed as inhibitors; HepG2 CAGA-GFP TGF-b/SMAD3 reporter, GFP fluorescence, 18 h; TGF-beta stimulated, 500 pg/mL final; 410,000 tested, 1.2% active; also: % is scaled to controls: 0 for no effect and ±100 for the full control effect; nearly all actives have a fitted effect of over 65% in size
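Smad-responsive CAGA-GFP expression was quantified in HEPG2 cells exposed to compounds and 500 pg/mL final TGF-beta for 18 h at 37 degrees C; unstimulated wells defined full inhibition.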
* marks the source's active call; other numbers are inactive results; ! = a repeat was not active; [ ] = dose if it differs, or a comment. Compounds with a hit are over-represented: about 3.8% of the library has one in this group of screens. Calls follow the shape of the dose curve; as a rule, active = well fitted curve in the direction sought with a large enough effect; inconclusive = small, poorly fitted or top-dose-only effect, or another doubt; inactive = no such curve, though single readings can be large; an effect the other way counts as inactive or inconclusive. Potency is read from the fitted curve at half-maximal effect.

How did CCCCc1nc2ccccc2n1CC(=O)N(COCC)c1c(C)cccc1CC do in these assays?
HepG2 viability: -31%; S2 tox: inactive; ATXN2 expr inh: -10%; TGFb SMAD3 inh: inconclusive

What do the screens show for `CCc1cccc2c(=O)c(C(=O)N3CCCCCC3)c[nH]c12`?
HepG2 viability: -3%; S2 tox: inconclusive; ATXN2 expr inh: 3%; HT1080 IDH1KD tx: 3%; HT1080-NT tox: -3%; TGFb SMAD3 inh: -3%

What do the screens show for `CC(C)Oc1ccc(F)cc1-c1cc(C(=O)Nc2ccccc2)[nH]n1`?
HepG2 viability: 4%; S2 tox: inactive; ATXN2 expr inh: 19%; HT1080 IDH1KD tx: 25%; HT1080-NT tox: 5%; TGFb SMAD3 inh: 3%

Results for Cc1[nH]nc(-c2ccc(O)c(C)c2O)c1-c1cnn(-c2ccccc2)c1 ?
HepG2 viability: -10%; S2 tox: inconclusive; ATXN2 expr inh: inconclusive; HT1080 IDH1KD tx: 4%; HT1080-NT tox: 3%; TGFb SMAD3 inh: 7.1µM*

Results for Cc1ccc(CNC(=O)CN(c2ccc(C(C)C)cc2)S(=O)(=O)c2c(C)n[nH]c2C)cc1 ?
HepG2 viability: -46%; ATXN2 expr inh: inconclusive; TGFb SMAD3 inh: 11µM*

Results for CC(C)COc1ccc(C(=O)CCN2CCCCC2)cc1 ?
HepG2 viability: -95%; S2 tox: inactive; ATXN2 expr inh: -23%; HT1080 IDH1KD tx: inconclusive; HT1080-NT tox: 18µM*; TGFb SMAD3 inh: inconclusive

What do the screens show for `Cc1cc(C)n(-c2nc(N(c3ccccc3)c3ccccc3)nc(-n3nc(C)cc3C)n2)n1`?
HepG2 viability: 5%; S2 tox: 8.9µM*; ATXN2 expr inh: 10µM*; HT1080 IDH1KD tx: 2%; HT1080-NT tox: 5%; TGFb SMAD3 inh: inconclusive

How did CN(C)CCCNC(=O)/C(=C\c1ccc(-c2cccc([N+](=O)[O-])c2)o1)NC(=O)c1ccccc1 do in these assays?
HepG2 viability: -30%; S2 tox: inactive; ATXN2 expr inh: -9%; HT1080 IDH1KD tx: inconclusive; HT1080-NT tox: inconclusive; TGFb SMAD3 inh: inconclusive

What do the screens show for `CC[N+](CC)(CC)CC(=O)Nc1ccc(SC(F)F)cc1`?
HepG2 viability: 10%; S2 tox: inactive; ATXN2 expr inh: -25%; HT1080 IDH1KD tx: inconclusive; HT1080-NT tox: 2%; TGFb SMAD3 inh: 2%

How did CCC1C(=O)NCCN1Cc1ccc2c(c1)CN(Cc1cccn1-c1ccc(Cl)cn1)CCO2 (configuration not stated) do in these assays?
S2 tox: inactive

Results for COc1ccc(N2CCN(CCC(=O)c3ccc4ccccc4c3)CC2)cc1 ?
HepG2 viability: -114%; S2 tox: inactive; ATXN2 expr inh: -8%; HT1080 IDH1KD tx: inconclusive; HT1080-NT tox: inconclusive; TGFb SMAD3 inh: 11µM*

Results for CN(C)CCNC(=O)C(c1ccccc1)c1ccccc1 ?
HepG2 viability: -2%; S2 tox: inactive; HT1080 IDH1KD tx: 0%; HT1080-NT tox: 8%; TGFb SMAD3 inh: -11%

What do the screens show for `Cc1sc2c(c1C)c(=O)n(CCc1ccccc1)c(=O)n2Cc1ccc(F)cc1`?
HepG2 viability: 4%; S2 tox: inactive; ATXN2 expr inh: -3%; TGFb SMAD3 inh: 4%

Results for COc1ccccc1NS(=O)(=O)c1cccc(-n2c(O)c(C=Nc3ccccc3C(=O)O)c3ccccc3c2=O)c1 ?
HepG2 viability: -20%; S2 tox: 20µM*; ATXN2 expr inh: -19%; HT1080 IDH1KD tx: inconclusive; HT1080-NT tox: inconclusive; TGFb SMAD3 inh: inconclusive

What do the screens show for `Cc1cc(C)c(Cn2c(=O)n(-c3ccccc3Cl)c(=O)c3c(C)c(C(=O)N(C)C)sc32)c(C)c1`?
HepG2 viability: -14%; S2 tox: inactive; ATXN2 expr inh: 6%; TGFb SMAD3 inh: -18%

Results for Cc1ccccc1CNC(=O)c1oc2c(c1C)-c1[nH]ncc1CC2 ?
HepG2 viability: -30%; TGFb SMAD3 inh: 0%

What do the screens show for `CCCCN(C)CC(O)Cn1cc(/C=C/C(=O)c2ccc(C)cc2)c2ccccc21` (configuration not stated)?
HepG2 viability: 13µM*; HT1080 IDH1KD tx: inconclusive; HT1080-NT tox: inconclusive; TGFb SMAD3 inh: 18µM*

Results for N#Cc1cc(NC(=O)C(=O)O)c(Cl)c(NC(=O)C(=O)O)c1 ?
S2 tox: inactive; ATXN2 expr inh: 18%

Results for C[C@H](CO)N1C[C@H](C)[C@@H](CN(C)C(=O)NC2CCCCC2)Oc2c(NC(=O)Nc3ccc(C(F)(F)F)cc3)cccc2C1=O ?
HepG2 viability: -41%; S2 tox: inconclusive; ATXN2 expr inh: inconclusive; HT1080 IDH1KD tx: inconclusive; HT1080-NT tox: inconclusive; TGFb SMAD3 inh: 14µM*

How did CCOC(=O)c1ccc(N2C(=O)c3n[nH]c(-c4cccs4)c3C2c2ccc(CC)cc2)cc1 (configuration not stated) do in these assays?
HepG2 viability: -89%; TGFb SMAD3 inh: 0.89µM*

How did Cn1c(=O)c([N+](=O)[O-])c(Cl)c2ccccc21 do in these assays?
HepG2 viability: -64%; ATXN2 expr inh: inconclusive; HT1080 IDH1KD tx: 5.8µM*; HT1080-NT tox: 5.8µM*; TGFb SMAD3 inh: inconclusive

How did CCOc1ccc(C2c3c(-c4cc(C)ccc4O)n[nH]c3C(=O)N2Cc2cccnc2)cc1OCC (configuration not stated) do in these assays?
HepG2 viability: -18%; S2 tox: inactive; ATXN2 expr inh: 8%; TGFb SMAD3 inh: -17%

What do the screens show for `CCCCN(C)C(=O)c1ccc(Nc2nc(C(N)CCc3ccccc3)cs2)nc1` (configuration not stated)?
HepG2 viability: -89%; S2 tox: inconclusive; ATXN2 expr inh: inconclusive; HT1080 IDH1KD tx: 23µM*; HT1080-NT tox: 18µM*; TGFb SMAD3 inh: inconclusive

How did C#CCN1C=C(C(=O)OCC)C(C)NS1(=O)=O (configuration not stated) do in these assays?
HepG2 viability: 3%; S2 tox: inactive; ATXN2 expr inh: 9%; HT1080 IDH1KD tx: 11%; HT1080-NT tox: 15%; TGFb SMAD3 inh: 30%

What do the screens show for `Oc1c(CN2CCN(c3ccccn3)CC2)cc(Cl)c2cccnc12`?
HepG2 viability: -52%; S2 tox: inactive; ATXN2 expr inh: inconclusive; HT1080 IDH1KD tx: inconclusive; HT1080-NT tox: inconclusive; TGFb SMAD3 inh: inconclusive

What do the screens show for `CCCCCCCOC(=O)C[N+](C)(C)CCOC1CC2CCC1(C)C2(C)C` (configuration not stated)?
HepG2 viability: 18µM*; S2 tox: inconclusive; ATXN2 expr inh: 35µM*; HT1080 IDH1KD tx: 18µM*; HT1080-NT tox: 8.2µM*; TGFb SMAD3 inh: inconclusive
